The test system of the assay is E. coli BW25113 marRABp lux reporter. The experiment in a line: promoter activity interaction Z-score (Lux/OD deviation from empty-vector control); higher = stronger promoter induction by the compound. The method, then:
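E. coli BW25113 (wild type or ΔmarA/ΔsoxS/Δrob) carrying pTU175 luxCDABE promoter reporters was grown in LB in 384-well plates at 37°C with each of 94 compounds at 4 two-fold concentrations, in biological duplicates. Luminescence and OD600 were read every 30 min for 12 h and integrated as AUC over 8 h (0-8 h WT, 1-9 h mutants). Lux AUC was divided by OD AUC; the interaction score is the residual of a Huber robust fit of each promoter against the empty-vector control, then Z-transformed per promoter.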

± gives the standard deviation of the averaged measurements.

Turning to `Cn1c(=O)[nH]c2[nH]c(=O)[nH]c2c1=O` [1-Methyluric acid], the “promoter activity interaction Z-score” value by setting is: (11.4 µg/ml, genetic background: wild type) 0.0849 ± 0.054; (11.4 µg/ml, genetic background: ΔmarA) -0.0996 ± 0.1; (11.4 µg/ml, genetic background: Δrob) -0.0237 ± 0.035; (11.4 µg/ml, genetic background: ΔsoxS) -0.145 ± 0.068; (22.8 µg/ml, genetic background: wild type) -0.0689 ± 0.41; (22.8 µg/ml, genetic background: ΔmarA) -0.0515 ± 0.28. Besides, the “promoter activity interaction Z-score” value is -0.217 ± 0.19 (22.8 µg/ml, genetic background: Δrob); -0.242 ± 0.1 (22.8 µg/ml, genetic background: ΔsoxS); -0.206 ± 0.59 (45.5 µg/ml, genetic background: wild type); -0.417 ± 0.023 (45.5 µg/ml, genetic background: ΔmarA); -0.419 ± 0.29 (45.5 µg/ml, genetic background: Δrob); -0.415 ± 0.043 (45.5 µg/ml, genetic background: ΔsoxS). Also, the “promoter activity interaction Z-score” value is, setting by setting: (91.1 µg/ml, genetic background: wild type) -0.367 ± 0.052; (91.1 µg/ml, genetic background: ΔmarA) 0.16 ± 0.19; (91.1 µg/ml, genetic background: Δrob) -0.423 ± 0.058; (91.1 µg/ml, genetic background: ΔsoxS) -0.211 ± 0.17.

Consider `CN(C)C(=O)C(CCN1CCC(O)(c2ccc(Cl)cc2)CC1)(c1ccccc1)c1ccccc1` [Loperamide], for which the “promoter activity interaction Z-score” value reads like this: (32.1 µg/ml, genetic background: wild type) -0.202 ± 0.03; (32.1 µg/ml, genetic background: ΔmarA) -0.0422 ± 0.33; (32.1 µg/ml, genetic background: Δrob) -0.0553 ± 0.2; (32.1 µg/ml, genetic background: ΔsoxS) -0.22 ± 0.2; (64.2 µg/ml, genetic background: wild type) -0.233 ± 0.17; (64.2 µg/ml, genetic background: ΔmarA) 0.346 ± 0.1. Besides, the “promoter activity interaction Z-score” value (64.2 µg/ml, genetic background: Δrob) is -0.132 ± 0.024; the “promoter activity interaction Z-score” value (64.2 µg/ml, genetic background: ΔsoxS) was -0.171 ± 0.18; the “promoter activity interaction Z-score” value (128.4 µg/ml, genetic background: wild type) is -0.314 ± 0.22; the “promoter activity interaction Z-score” value (128.4 µg/ml, genetic background: ΔmarA) came out at 0.0947 ± 0.21; the “promoter activity interaction Z-score” value (128.4 µg/ml, genetic background: Δrob) is -0.192 ± 0.036; the “promoter activity interaction Z-score” value (128.4 µg/ml, genetic background: ΔsoxS) is -0.213 ± 0.17. Also, the “promoter activity interaction Z-score” value is, setting by setting: (256.8 µg/ml, genetic background: wild type) -0.0275 ± 0.19; (256.8 µg/ml, genetic background: ΔmarA) 0.711 ± 0.64; (256.8 µg/ml, genetic background: Δrob) -0.0389 ± 0.11; (256.8 µg/ml, genetic background: ΔsoxS) -0.046 ± 0.47.

For the origin of these results see the supplement of paper PMC12282887.
